Source: PubChem
Shown are actives, neighbours in structure and some others; about 2.5% of the full set was active somewhere.
Cruzain inh Det: cruzain (T. cruzi) inhibition with detergent | actives 0.43% (n = 200,000) | AID 1478 | P25779 | Potency, µM, inactives show max response, negative = inhibition, actives largely listed as inhibitors | purified cruzain, Z-FR-AMC fluorescence, 0.01% Triton;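 also: plate controls were neutral wells for no effect and buffer without enzyme for full effect; nearly all actives have a fitted effect of over 40% in size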
Target sequence (P25779 123-467 limits assumed): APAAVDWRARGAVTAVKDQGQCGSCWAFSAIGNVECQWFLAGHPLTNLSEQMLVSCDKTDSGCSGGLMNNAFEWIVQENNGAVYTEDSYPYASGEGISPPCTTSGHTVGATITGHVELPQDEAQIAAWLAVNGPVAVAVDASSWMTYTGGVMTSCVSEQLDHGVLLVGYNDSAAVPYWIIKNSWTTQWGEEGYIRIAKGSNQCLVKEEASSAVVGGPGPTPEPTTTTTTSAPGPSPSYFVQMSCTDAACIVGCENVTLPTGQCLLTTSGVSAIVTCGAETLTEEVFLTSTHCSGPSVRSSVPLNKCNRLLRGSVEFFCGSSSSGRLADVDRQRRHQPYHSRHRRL
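Steps: dispense cruzain (1.5 nM final) in acetate buffer pH 5.5 with DTT and 0.01% Triton X-100; pin-transfer compounds; incubate 15 min RT; add Z-FR-AMC (2 uM final); read fluorescence every 30 s, using the 60 s intensity change.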
Cruzain noTriton: blocks cruzain activity in detergent-free assay; Potency, µM, for inactives: max response, negative = inhibition, hits mostly inhibitors; AID 1476; purified cruzain, Z-FR-AMC fluorescence, no detergent; P25779; actives 2.3% (n = 200,000);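 also: plate controls were enzyme without inhibitor for no effect and buffer without enzyme for full effect; nearly all actives have a fitted effect of over 40% in size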
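Detergent-free condition (0.00005% Triton X-100) in acetate buffer pH 5.5 with DTT. 1.5 nM enzyme and compound were pre-mixed 15 min, then 2 uM Z-FR-AMC substrate added; reaction progress from fluorescence change between first and third reads (60 s).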
* hit, by the source's call; ? = inconclusive; ! = not active in a repeat. Calls follow the shape of the dose curve; as a rule, active = well fitted curve in the direction sought with a large enough effect; inconclusive = small, poorly fitted or top-dose-only effect, or another doubt; inactive = no such curve, though single readings can be large; an effect the other way counts as inactive or inconclusive. Potency is read from the fitted curve at half-maximal effect.

SMILES	Cruzain inh Det	Cruzain noTriton
COC(=O)c1ccccc1NC(=O)Cn1c(=O)n(CCCCC(=O)NCc2ccc3c(c2)OCO3)c(=O)c2ccccc21	-3.2%	-7.8%
Cc1cc(NC(=O)COC(=O)c2n[nH]c3ccccc23)no1	1.5%	2.2%
N#CC(=NCCO)C1=C(O)c2ccccc2C1=O	2.1%	-1.5%
COc1ccc(-c2csc3nc(-c4cccnc4)nc(N4CCC(C(N)=O)CC4)c23)cc1OC	25.1µM*	?
COc1ccccc1C1C=C(c2ccc(Cl)cc2)Nc2nc(-c3ccc(Cl)cc3)nn21 (stereo not given)	-4.7%	13.6%
COC(=O)c1cc(NC(=O)CC2SC(=Nc3ccccc3)N(CCc3c[nH]c4ccccc34)C2=O)cc(C(=O)OC)c1 (stereo not given)	14.6%	5.01µM*
CN(C)c1ccc(/C=C2\SC(=O)N(CC(O)Cn3c4ccccc4c4ccccc43)C2=O)cc1 (stereo not given)	-3.8%	5.01µM*
Cc1ccccc1Nc1cc(C(=O)NCc2cccs2)c2ccccc2n1	-14.2%	?
Cc1c(Cc2ccccc2)c(=O)oc2c(CN(C)C)c(O)c(Cl)cc12	20µM*	?
CN(C)c1ccc(/C=C/C=C2/SC(=S)N(c3ccccc3)C2=O)cc1	-2.9%	7.94µM*
O=C(Cn1c(=O)n(Cc2ccccc2)c(=O)c2sc3ccccc3c21)Nc1ccc(F)cc1	-1.1%	-8.7%
CN(C)CCNc1oc(/C=C/c2ccccc2)nc1C#N	-28.6%	25.1µM*
CCOC(=O)COc1ccc(/C=C(\C#N)c2nc3ccc(C)cc3[nH]2)cc1OC	-2.8%	?
O=C(CSc1nnc2c3ccccc3c3ccccc3c2n1)Nc1ccccc1	-4.0%	3.98µM*
O=C(CN1CCc2ccccc21)Nc1ccc2c(c1)OCO2	-1.8%	12.6µM*
Cc1cc(OCC(=O)N(C)C)c2c(-c3ccccc3)cc(=O)oc2c1	-0.3%	-5.6%
CCc1nn2c(=O)cc(COC(=O)CNC(=O)c3ccccc3)nc2s1	-4.2%	-9.2%
Cc1ccc(Nc2sc(C(=O)c3ccc(F)cc3)c(N)c2S(=O)(=O)c2ccc(C)cc2)cc1	2.2%	?
Cc1csc(NC(=O)c2cc3c(s2)CCC3)n1	-11.4%	-7.8%
Cc1cccc(N2CCN(S(=O)(=O)c3ccc(F)c(C(=O)Nc4ccc(C(C)C)cc4)c3)CC2)c1C	0.1%	-18.4%
CC(CNC(=O)c1ccc2c(c1)nc1n2CCOC1)c1ccccc1 (stereo not given)	4.3%	-0.3%
COc1ccccc1NC(=O)COc1ccc(/C=N/NS(=O)(=O)c2ccc(C)cc2)cc1	-3.0%	-28.3%
CCOC(=O)C(=O)Nc1c(C(=O)Nc2cccc(F)c2)oc2ccccc12	-2.7%	5.1%
Cc1ccc(CCC(=O)Nc2ncc(Cc3cccc(Cl)c3Cl)s2)o1	0.7%	12.6µM*
Cc1ccc(S(=O)(=O)Nc2cc3c(C(=O)OCc4ccccc4)c(C)oc3c3ccccc23)c(C)c1	-1.4%	5.01µM*
SMILES	Cruzain inh Det	Cruzain noTriton
Cc1ccc2cc(C#N)c(SCC(=O)NNC(=O)Cc3ccccc3)nc2c1	-2.5%	10µM*
CCC(Oc1ccccc1)C(=O)Nc1ccccc1OCc1cc(=O)n2ccccc2n1 (stereo not given)	3.4%	6.2%
Clc1cccc(-c2nc3ccccn3c2Nc2ccc3c(c2)OCCO3)c1	-12.4%	?
CCCCCn1c(=O)[nH]c2cc(C(=O)N3CCN(c4cc(Cl)ccc4C)CC3)ccc2c1=O	0.0%	3.4%
Cc1ccccc1NC(=O)CSc1nc(N)c(C#N)cc1C#N	4.6%	-10.7%
COc1cccc(OC)c1C(=O)NC(=S)Nc1ccc2c(c1)C(=O)N(C)C2=O	-2.7%	-2.0%
CCc1nn(-c2ccccc2)c(N)c1C#N	1.8%	9.8%
CC(C)c1cccc(C(C)C)c1NC(=O)c1ccc(OCC(=O)NCc2ccccc2)cc1	0.1%	7.94µM*
COc1ccc(CNC(=O)c2ccc(CS(=O)(=O)c3ccccc3OC)o2)cc1	0.7%	-3.0%
COc1ccc(C(=O)NCC(c2cccnc2)N2CCc3ccccc32)cc1 (stereo not given)	-1.8%	5.3%
CN(C)C(=O)COc1ccc2cc(-c3ccccc3)c(=O)oc2c1	28.2µM*	?
CCCC(=O)Nc1ccc(Cl)c(NC(=S)NC(=O)c2cc3ccccc3o2)c1	-2.5%	5.01µM*
O=C(/C=C/c1cccs1)c1ccc(Br)cc1	-4.8%	-3.7%
CCc1ccc(Nc2sc(C(=O)c3ccccc3)c(N)c2S(C)(=O)=O)cc1	-10.0%	-8.4%
CCOCCc1nn2c(=O)cc(COC(=O)COc3ccc(C)c(C)c3)nc2s1	-4.0%	8.5%
CC(=O)c1cccc(Nc2ccc3cc(S(=O)(=O)N4CCCC4)ccc3n2)c1	-6.9%	12.6µM*
CCOC(=O)COc1ccc2nsnc2c1Cl	-0.9%	-3.5%
Cc1ccc(Cl)cc1NC(=O)Cn1c(=O)c2ccccc2n2nncc12	-1.4%	10.7%
N=C1CCC[C@@H]1C(=S)SCCC(N)=O	4.0%	1.9%
O=C(NC1=NCCS1)C12CC3CC(C1)CC(C(=O)NC1=NCCS1)(C3)C2	5.5%	-7.0%
CCOc1ccc(CC(=O)Nc2c(C(=O)c3ccc(C)cc3)oc3ccccc23)cc1OCC	-0.9%	?
COc1cccc(/C=N/NC(=O)c2cc(-c3cccn3C)n[nH]2)c1	1.0%	25.1µM*
Cc1ccc(-c2cn(-c3cccc(Cl)c3)c(S(=O)(=O)CC(=O)Nc3cccc(C)c3)n2)cc1	-21.2%	15.8µM*
Cc1ccc(Nc2sc(C(=O)c3ccccc3)c(N)c2C(=O)NC(C)C)cc1	-2.9%	9.2%
O=[N+]([O-])c1ccc(S(=O)(=O)N2CCn3cccc3C2c2ccc(Br)cc2)cc1 (stereo not given)	-2.9%	?
SMILES	Cruzain inh Det	Cruzain noTriton
FC(F)Sc1ccc(NC(=S)NC2CCC(NC(=S)Nc3ccc(SC(F)F)cc3)CC2)cc1 (stereo not given)	2.3%	15.8µM*
O=c1c(-c2ccccc2)nc2cnc(Oc3cccc(Cl)c3)nc2n1C[C@H]1CCCO1	-2.4%	-3.5%
C[C@@H]1C[C@](C)(C(=O)c2ccco2)C=C1c1ccco1	0.6%	-3.1%
CC1=C(/C=C/C(C)=C/C=C/C(C)=C/C(=O)Nc2ccc(O)cc2)C(C)(C)CCC1	-4.5%	15.8µM*!
CCOc1ccc(OCC)c(NC(=O)C(NS(=O)(=O)c2ccc(Br)s2)c2ccccc2)c1 (stereo not given)	-1.1%	10µM*
CS(=O)(=O)c1ccc(Cn2c3c(c4cc(F)cc(F)c42)CCC[C@H]3CC(=O)O)cc1	-29.9%	?
Cc1ccc(C(=O)Nc2ccc(S(=O)(=O)N3CCc4ccccc43)cc2)o1	0.2%	-15.8%
